According to the supplement of paper PMC7156485:
± gives the standard deviation of the averaged measurements.

Tests used:
Settings in all cases: concentration: 10 µM; 24 h
HCC1569 [1] = test: cell number relative to DMSO (% of DMSO); higher = more cells (less growth inhibition / toxicity)
Method in brief: (§1)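 Cell number or H1.0 nuclear intensity appears as percent of the plate control, based on the median of replicates. Measurements came from HCC1569 and TDF cells exposed in triplicate to compounds at 10 µM for 24 h at 37 °C, then imaged in six fields per well at ×10. Positional effects were smoothed out of HCC1569 values.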

TDF [2] = test: as above
Method in brief: as §1

TDF [3] = test: H1.0 immunofluorescence intensity relative to DMSO (% of DMSO); higher = stronger H1.0 induction, active = 120 or more
Method in brief: as §1

HCC1569 [4] = test: H1.0 immunofluorescence intensity relative to DMSO (% of DMSO); higher = stronger H1.0 induction, active = 140 or more
Method in brief: as §1
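Throughout, for H1.0 immunofluorescence intensity relative to DMSO: TDF is a line of transformed human dermal fibroblasts of mesenchymal origin.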
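Throughout, for cell number relative to DMSO: TDF denotes transformed human dermal fibroblasts of mesenchymal origin.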

Compound | cell number (HCC1569 [1]) | cell number (TDF [2]) | H1.0 immunofluorescence intensity (TDF [3]) | H1.0 immunofluorescence intensity (HCC1569 [4])
COc1cc2c(c(OC)c1OC)-c1ccc(OC)c(=O)cc1C(NC(C)=O)CC2 (centres undefined) [Colchicine] | 57.57 ± 0.52 | 9.12 ± 1.6 | 168 (active) | 132 (inactive)
Cl.NNC(N)=O [Semicarbazide hydrochloride] | 102 | 111 | 89 (inactive) | 108 (inactive)
C=CCN1CC(C)N(C(c2ccc(C(=O)N(CC)CC)cc2)c2cccc(OC)c2)CC1C (centres undefined) | 102 | 102 | 96.5 (inactive) | 87.8 (inactive)
C1CCC(NC2CCCCC2)CC1 | 96.5 | 102 | 93.9 (inactive) | 100 (inactive)
CC1Cc2c(Cl)cc(C(=O)NC(Cc3ccccc3)C(=O)O)c(O)c2C(=O)O1 (centres undefined) [Ochratoxin A] | 107 | 92.7 | 103 (inactive) | 92.1 (inactive)
CC1CCC2C(C)C3C(CC4C5CCC6CC(O)CCC6(C)C5CCC43C)N2C1 (centres undefined) [Demissidine] | 97.9 | 92.2 | 102 (inactive) | 92.6 (inactive)
CN1C(=O)CCS(=O)(=O)C1c1ccc(Cl)cc1 (centres undefined) [Chlormezanone] | 101 | 108 | 85.9 (inactive) | 95.3 (inactive)
CC(=O)NCCc1c[nH]c2ccccc12 [N-Acetyltryptamine] | 101 | 97.5 | 104 (inactive) | 94.1 (inactive)
CN1CC(CO)CC2c3cccc4[nH]cc(c34)CC21 (centres undefined) [9,10-Dihydrolysergol] | 96.5 | 98.2 | 102 (inactive) | 92.7 (inactive)
Cl.Cl.Fc1ccc(C(OCCN2CCN(CCCc3ccccc3)CC2)c2ccc(F)cc2)cc1 | 81 | 69.8 | 96.7 (inactive) | 124 (inactive)
COC(=O)C1(O)CC2OC1(C)n1c3ccccc3c3c4c(c5c6ccccc6n2c5c31)C(=O)NC4 (centres undefined) [K-252a, Nocardiopsis sp.] | 33.7 | 2.54 | – | 75.8 (inactive)
CNc1ccc2oc(CC3OC4(CCC3C)OC(C(C)C(=O)c3ccc[nH]3)C(C)CC4C)nc2c1C(=O)O (centres undefined) | 70.4 | 49.7 | 151 (active) | 124 (inactive)
CN(C)C(=O)Oc1ccc[n+](C)c1.[Br-] [Pyridostigmine bromide] | 103 | 107 | 96.8 (inactive) | 108 (inactive)
COc1ccc2c(c1)C13CCCCC1C(C2)NCC3.Cl (centres undefined) [3-Methoxy-morphanin hydrochloride] | 99.1 | 107 | 97.3 (inactive) | 99.5 (inactive)
Br.COC(=O)C1=CCCN(C)C1 | 102 | 112 | 89.8 (inactive) | 82.8 (inactive)
CC(=O)NBr [N-Bromoacetamide] | 105 | 101 | 96.8 (inactive) | 90.3 (inactive)
CN(C)C(=O)Oc1cc(OC(=O)N(C)C)cc(C(O)CNC(C)(C)C)c1.Cl (centres undefined) | 104 | 104 | 91.4 (inactive) | 101 (inactive)
CN1C2CCC1CC(OC(=O)C(CO)c1ccccc1)C2.CN1C2CCC1CC(OC(=O)C(CO)c1ccccc1)C2.O.O=S(=O)(O)O (centres undefined) [Atropine sulfate] | 102 | – | 91.8 (inactive) | 85.2 (inactive)
Clc1ccc(C2CC3CCC2N3)cn1 (racemic) | 102 | 96.3 | 90.6 (inactive) | 81.4 (inactive)
CCCCCC=CCC=CCC=CCC=CCCCC(=O)NCCc1ccc(O)c(O)c1 [Arachidonyl dopamine] | 87.9 | 91.8 | 94.9 (inactive) | 124 (inactive)
Cl.NN=C(N)N [Aminoguanidine hydrochloride] | 105 | 109 | 93.8 (inactive) | 94.2 (inactive)
CN1CC(C(=O)NC2(C)OC3(O)C4CCCN4C(=O)C(Cc4ccccc4)N3C2=O)C=C2c3cccc4[nH]cc(c34)CC21 (centres undefined) [Ergotamine] | 97.8 | 108 | 95.3 (inactive) | 106 (inactive)
CCCN1CCc2cccc3c2C1Cc1ccc(O)c(O)c1-3.Cl (stereo not drawn) [R(-)-Propylnorapomorphine hydrochloride] | 93.2 | 91.8 | 92.9 (inactive) | 105 (inactive)

Compound | cell number (HCC1569 [1]) | cell number (TDF [2]) | H1.0 immunofluorescence intensity (TDF [3]) | H1.0 immunofluorescence intensity (HCC1569 [4])
CN(C)C1C(=O)C(C(N)=O)=C(O)C2(O)C(=O)C3=C(O)c4c(O)cccc4C(C)(O)C3CC12 (centres undefined) [Tetracycline] | 104 | 109 | 101 (inactive) | 95.2 (inactive)
CCN(C)C(=O)Oc1cccc(C(C)N(C)C)c1 (centres undefined) [Rivastigmine] | 102 | 114 | 90 (inactive) | 105 (inactive)
Cc1ccc2c(c1)C1(CCN(CCc3nc(-c4ccccc4)oc3C)CC1)OC(=O)N2 | 85.9 | 91.1 | 107 (inactive) | 123 (inactive)
Br.CCCN(CCC)CCc1ccc(O)c(O)c1 [Dipropyldopamine hydrobromide] | 97.9 | 104 | 90.8 (inactive) | 100 (inactive)
CC(N)Cc1c[nH]c2ccc(O)cc12.O=C(O)C=CC(=O)O (stereo not drawn) [alpha-Methyl-5-hydroxytryptamine maleate] | 99.8 | 104 | 90.3 (inactive) | 87.9 (inactive)
Cl.c1ccc(C2CC2)c(OCC2=NCCN2)c1 [Cirazoline hydrochloride] | 102 | 109 | 90.7 (inactive) | 87.7 (inactive)
Cc1cccc(C)c1NC1=NCCCS1 [Xylazine] | 106 | 106 | 95.4 (inactive) | 106 (inactive)
CCCN1CCOC2c3cc(O)ccc3OCC21.Cl (stereo not drawn) [S(+)-PD 128,907 hydrochloride] | 103 | 104 | 93.3 (inactive) | 100 (inactive)
CS(=O)CCCCN=C=S (centres undefined) [1-isothiocyanato-4-(methylsulfinyl)butane] | 99.7 | 94.9 | 93.7 (inactive) | 89.6 (inactive)
O=c1[nH]c2ccccc2n1C1CCN(CCCC(c2ccc(F)cc2)c2ccc(F)cc2)CC1 [Pimozide] | 81.2 ± 11 | 90.7 ± 1.7 | 107 (inactive) | 144 (active)
COc1ccc(C(CN(C)C)C2(O)CCCCC2)cc1 (centres undefined) [Venlafaxine] | 102 | 107 | 106 (inactive) | 110 (inactive)
COC(C(=O)C(O)C(C)O)C1Cc2cc3cc(OC4CC(OC5CC(O)C(OC)C(C)O5)C(OC(C)=O)C(C)O4)c(C)c(O)c3c(O)c2C(=O)C1OC1CC(OC2CC(OC3CC(C)(O)C(OC(C)=O)C(C)O3)C(O)C(C)O2)C(O)C(C)O1 (centres undefined) [Chromomycin A3] | 42.1 | 19.4 | 175 (active) | 196 (active)
COc1ccc2c(c[n+](C)c3c4cc5c(cc4ccc23)OCO5)c1OC.[Cl-] [Chelerythrine chloride] | 55.4 | 0.93 | – | 157 (active)
c1cc2c(cc1C1OCC3C(c4ccc5c(c4)OCO5)OCC13)OCO2 (single isomer, unassigned; (-)) [(-)-Asarinin] | 98.4 | 99.2 | 101 (inactive) | 88.6 (inactive)
CCCCCC=CCC=CCC=CCC=CCCCCCC(=O)NCCO [Anandamide (22:4,n-6)] | 102 | 104 | 102 (inactive) | 98.3 (inactive)
CCN1CC2(COC)CCC(OC)C34C5CC6C(OC)CC7(OCOC7(C(O)C23)C14)C5C6OC (centres undefined) [Delcorine] | 103 | 105 | 99 (inactive) | 94.3 (inactive)
CN1C2CCC1CC(OC(=O)C(CO)c1ccccc1)C2.CN1C2CCC1CC(OC(=O)C(CO)c1ccccc1)C2.O=S(=O)(O)O (centres undefined) [Atropine sulfate] | – | – | 91.7 (inactive) | 88.9 (inactive)
CN(C)CCc1ccc(O)cc1.CN(C)CCc1ccc(O)cc1.O=S(=O)(O)O [Hordenine sulfate] | 99.3 | 99.9 | 104 (inactive) | 99.9 (inactive)
C=C(C)C1Cc2c(ccc3c2OC2COc4cc(OC)c(OC)cc4C2C3=O)O1 (centres undefined) [Rotenone] | 59.7 ± 1.6 | 16.2 ± 0.54 | 147 (active) | 178 (active)
C[N+]1([O-])C2CCC1CC(OC(=O)C(CO)c1ccccc1)C2.Cl (centres undefined) | 97.9 | 107 | 92.4 (inactive) | 85 (inactive)
Cl.c1ccc2c(c1)OCC(C1=NCCN1)O2 (centres undefined) [Idazoxan hydrochloride] | 102 | 98.8 | 99.6 (inactive) | 99 (inactive)
Clc1ccc(C(c2ccc(Cl)cc2)n2cc[n+](CC(OCc3ccc(Cl)cc3Cl)c3ccc(Cl)cc3Cl)c2)cc1.[Cl-] (centres undefined) [Calmidazolium chloride] | 17.8 | 0.84 | – | 95.3 (inactive)
